# Source: PubChem BioAssay (Tox21)
# Results filed as inconclusive are left out. Entries that show only a call come without a potency. A number with no mark means an inactive call. The source made the active and inactive calls. Calls follow the shape of the dose curve; as a rule, active = well fitted curve in the direction sought with a large enough effect in the repeat runs; inconclusive = weak or mixed curves; inactive = no such curve, though single readings can be large; an effect the other way counts as inactive or inconclusive.
# Tests used:
# [1] = molecular target: Cytochrome P450 2C19 (Homo sapiens) (UniProt P33261); assay: Cytochrome P450 Family 2 Subfamily C Member 19 (CYP2C19) small molecule antagonists: luciferase reporter qHTS assay (AID 1671197); also: nearly all actives have a fitted effect of over 65% in size; as to activity change, negative = inhibition: series mostly up to about 120 µM
# Sequence of Cytochrome P450 2C19 (Homo sapiens) (P33261 whole entry, looked up): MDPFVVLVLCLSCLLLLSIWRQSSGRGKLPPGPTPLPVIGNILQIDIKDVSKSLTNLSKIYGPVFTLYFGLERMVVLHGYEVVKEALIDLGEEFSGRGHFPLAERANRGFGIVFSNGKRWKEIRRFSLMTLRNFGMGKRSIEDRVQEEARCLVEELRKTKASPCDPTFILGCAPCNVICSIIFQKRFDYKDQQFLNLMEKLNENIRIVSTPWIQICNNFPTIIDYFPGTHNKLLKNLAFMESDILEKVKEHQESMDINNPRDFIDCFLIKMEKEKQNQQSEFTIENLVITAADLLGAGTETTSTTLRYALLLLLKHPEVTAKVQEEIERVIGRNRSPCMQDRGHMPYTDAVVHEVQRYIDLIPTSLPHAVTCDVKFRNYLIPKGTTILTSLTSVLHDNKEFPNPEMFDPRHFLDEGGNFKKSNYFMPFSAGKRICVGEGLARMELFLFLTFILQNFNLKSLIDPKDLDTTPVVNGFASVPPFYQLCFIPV
# Summary of the method: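 Compounds were tested on CYP2C19 activity via proluciferin conversion to luciferin. The 37C, 1 h reaction followed NADPH addition; detection reagent stopped it.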
# [2] = molecular target: Cytochrome P450 2C9 (Homo sapiens) (UniProt P11712); assay: Cytochrome P450 Family 2 Subfamily C Member 9 (CYP2C9) small molecule antagonists: luciferase reporter qHTS assay (AID 1671198); also: nearly all actives have a fitted effect of over 50% in size; as to activity change, negative = inhibition: series mostly up to about 120 µM
# Sequence of Cytochrome P450 2C9 (Homo sapiens) (P11712 whole entry, looked up): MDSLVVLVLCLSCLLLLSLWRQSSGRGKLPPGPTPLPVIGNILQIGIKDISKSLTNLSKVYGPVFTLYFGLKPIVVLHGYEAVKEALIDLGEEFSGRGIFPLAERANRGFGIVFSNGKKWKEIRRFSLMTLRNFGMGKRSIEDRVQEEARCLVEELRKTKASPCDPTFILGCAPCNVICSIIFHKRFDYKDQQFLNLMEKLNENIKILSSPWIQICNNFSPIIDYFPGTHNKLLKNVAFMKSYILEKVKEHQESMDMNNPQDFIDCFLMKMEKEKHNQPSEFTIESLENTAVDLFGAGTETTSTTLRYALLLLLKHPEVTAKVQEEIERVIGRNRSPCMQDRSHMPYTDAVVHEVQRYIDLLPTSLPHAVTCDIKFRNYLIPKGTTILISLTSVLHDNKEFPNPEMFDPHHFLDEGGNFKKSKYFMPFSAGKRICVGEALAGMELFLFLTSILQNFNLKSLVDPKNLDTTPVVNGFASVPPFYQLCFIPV
# Summary of the method: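 P450-Glo proluciferin substrate with CYP2C9 enzyme; 10 min RT preincubation, then NADPH regeneration 1 h at 37C; luciferin detection reagent 20 min RT, luminescence in relative luminescence units.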
# [3] = molecular target: Cytochrome P450 1A2 (Homo sapiens) (UniProt P05177); assay: Cytochrome P450 Family 1 Subfamily A Member 2 (CYP1A2) small molecule antagonists: luciferase reporter qHTS assay (AID 1671199); also: nearly all actives have a fitted effect of over 50% in size; as to activity change, negative = inhibition: series mostly up to about 120 µM
# Sequence of Cytochrome P450 1A2 (Homo sapiens) (P05177 whole entry, looked up): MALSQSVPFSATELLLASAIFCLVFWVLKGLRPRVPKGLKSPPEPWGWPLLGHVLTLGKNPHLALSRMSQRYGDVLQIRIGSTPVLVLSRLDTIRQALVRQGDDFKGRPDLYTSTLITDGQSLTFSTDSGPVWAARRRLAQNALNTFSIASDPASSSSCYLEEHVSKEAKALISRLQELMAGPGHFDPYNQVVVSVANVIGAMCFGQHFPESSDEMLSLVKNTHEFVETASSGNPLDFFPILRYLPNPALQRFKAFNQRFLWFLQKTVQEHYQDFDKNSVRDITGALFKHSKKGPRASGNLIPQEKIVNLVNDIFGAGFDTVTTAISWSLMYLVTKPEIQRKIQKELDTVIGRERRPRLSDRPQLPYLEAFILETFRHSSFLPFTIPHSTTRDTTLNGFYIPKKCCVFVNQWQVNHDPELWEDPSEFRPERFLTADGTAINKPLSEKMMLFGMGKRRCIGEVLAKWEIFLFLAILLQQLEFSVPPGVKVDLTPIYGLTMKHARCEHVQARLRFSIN
# Summary of the method: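 Compounds were incubated with CYP1A2 and a luminogenic proluciferin substrate for 10 min at room temperature before the reaction was started with NADPH regeneration solution. After 1 h, detection reagent was added and light output, proportional to CYP activity, was recorded.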
# [4] = molecular target: Voltage-gated inwardly rectifying potassium channel KCNH2 (Homo sapiens) (UniProt Q12809); assay: Human Ether-a-go-go-Related Gene (hERG) channel small molecule antagonists: fluorescence cell-based qHTS assay (AID 1671200); also: nearly all actives have a fitted effect of over 50% in size;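 as to activity change, negative = inhibition: hERG-expressing U2OS cells given a thallium stimulus after FluxOR II dye loading; series mostly up to about 77 µM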
# Sequence of Voltage-gated inwardly rectifying potassium channel KCNH2 (Homo sapiens) (Q12809 whole entry, looked up): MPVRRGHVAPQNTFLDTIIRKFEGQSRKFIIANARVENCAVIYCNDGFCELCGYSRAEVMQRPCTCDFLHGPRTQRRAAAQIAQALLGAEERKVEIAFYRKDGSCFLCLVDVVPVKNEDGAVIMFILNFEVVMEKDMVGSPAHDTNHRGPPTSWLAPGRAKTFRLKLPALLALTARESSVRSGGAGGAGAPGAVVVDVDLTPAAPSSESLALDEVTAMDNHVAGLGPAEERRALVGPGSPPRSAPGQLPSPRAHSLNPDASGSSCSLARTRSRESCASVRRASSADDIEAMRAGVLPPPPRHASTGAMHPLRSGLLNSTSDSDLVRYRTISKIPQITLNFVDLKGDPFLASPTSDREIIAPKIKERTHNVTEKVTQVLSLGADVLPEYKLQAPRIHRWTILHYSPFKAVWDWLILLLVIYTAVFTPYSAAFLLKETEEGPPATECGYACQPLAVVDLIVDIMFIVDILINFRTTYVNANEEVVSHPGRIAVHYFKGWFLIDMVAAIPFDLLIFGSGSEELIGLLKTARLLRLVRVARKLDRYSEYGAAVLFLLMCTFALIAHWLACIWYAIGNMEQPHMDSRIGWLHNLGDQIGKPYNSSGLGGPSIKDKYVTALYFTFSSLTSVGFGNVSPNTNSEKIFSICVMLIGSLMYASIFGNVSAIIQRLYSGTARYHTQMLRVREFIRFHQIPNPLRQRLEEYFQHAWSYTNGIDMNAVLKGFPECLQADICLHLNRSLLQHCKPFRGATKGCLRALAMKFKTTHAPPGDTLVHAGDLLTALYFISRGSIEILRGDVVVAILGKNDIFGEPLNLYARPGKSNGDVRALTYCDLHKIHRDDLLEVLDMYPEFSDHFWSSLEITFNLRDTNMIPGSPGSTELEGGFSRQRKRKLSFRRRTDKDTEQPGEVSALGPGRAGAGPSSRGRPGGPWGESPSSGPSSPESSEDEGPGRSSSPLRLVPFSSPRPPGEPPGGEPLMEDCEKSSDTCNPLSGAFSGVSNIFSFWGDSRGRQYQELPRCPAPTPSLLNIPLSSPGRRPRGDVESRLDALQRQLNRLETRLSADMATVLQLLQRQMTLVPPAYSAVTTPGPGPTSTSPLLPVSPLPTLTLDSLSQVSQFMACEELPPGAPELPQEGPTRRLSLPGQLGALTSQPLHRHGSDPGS
# Summary of the method: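 Read-out: thallium influx as a surrogate for potassium, tracked as fluorescence (480 nm ex/540 nm em) every second for 2 min after Stimulus Buffer addition in dye-loaded hERG-U2OS cells.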
# [5] = molecular target: Cytochrome P450 3A4 (Homo sapiens) (UniProt P08684); assay: Cytochrome P450 Family 3 Subfamily A Member 4 (CYP3A4) small molecule antagonists: luciferase reporter qHTS assay (AID 1671201); also: nearly all actives have a fitted effect of over 50% in size; as to activity change, negative = inhibition: series mostly up to about 120 µM
# Sequence of Cytochrome P450 3A4 (Homo sapiens) (P08684 whole entry, looked up): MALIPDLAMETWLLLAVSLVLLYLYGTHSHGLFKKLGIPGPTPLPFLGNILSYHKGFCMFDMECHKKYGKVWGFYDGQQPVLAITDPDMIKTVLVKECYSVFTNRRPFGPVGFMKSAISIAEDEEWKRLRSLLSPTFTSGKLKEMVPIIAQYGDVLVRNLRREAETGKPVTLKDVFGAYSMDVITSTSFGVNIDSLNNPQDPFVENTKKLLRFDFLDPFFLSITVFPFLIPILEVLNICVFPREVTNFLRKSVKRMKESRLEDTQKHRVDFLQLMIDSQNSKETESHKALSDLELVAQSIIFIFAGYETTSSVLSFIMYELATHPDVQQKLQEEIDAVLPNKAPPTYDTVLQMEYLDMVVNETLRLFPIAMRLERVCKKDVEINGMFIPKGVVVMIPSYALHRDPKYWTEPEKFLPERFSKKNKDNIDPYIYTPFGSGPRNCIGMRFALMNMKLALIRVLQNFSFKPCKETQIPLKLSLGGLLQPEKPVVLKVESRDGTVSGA
# Summary of the method: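 Luminescent readout (RLU) proportional to CYP3A4 activity, from luciferin generated off a proluciferin substrate. Enzyme–substrate mix plus compound 10 min at room temp, NADPH regeneration 1 h, detection reagent 20 min.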
# Potency is read from the fitted curve at half-maximal effect.
smiles,measurement,setting,value
CCOC(=O)NCCOc1ccc(Oc2ccccc2)cc1,Potency,[1],6.33 µM (active)
same,Potency,[2],20 µM (active)
same,Potency,[3],11.2 µM (active)
same,Potency,[4],43.6 µM (active)
same,Potency,[5],inactive
O=C1c2ccccc2S(=O)(=O)N1CCCCN1CCN(c2ncccn2)CC1,Potency,[1],inactive
same,Potency,[2],15.5 µM (active)
same,Potency,[3],inactive
same,Potency,[5],inactive
C=CCOc1ccccc1OCC(O)CNC(C)C (stereo not given),Potency,[1],inactive
same,Potency,[2],inactive
same,Potency,[3],10.2 µM (active)
same,Potency,[4],inactive
same,Potency,[5],inactive
CC(=O)c1cccc([N+](=O)[O-])c1,Potency,[1],inactive
same,Potency,[2],inactive
same,Potency,[3],35.5 µM (active)
same,Potency,[4],inactive
same,Potency,[5],inactive
Cc1oc2c(NC(=O)c3c(Cl)cccc3Cl)cccc2c1C(C)(C)O,Potency,[1],inactive
same,Potency,[2],1.59 µM (active)
same,Potency,[3],31.7 µM (active)
same,Potency,[4],inactive
same,Potency,[5],28.3 µM (active)
O=C(NCC1CN(c2ccc(N3CCOCC3=O)cc2)C(=O)O1)c1ccc(Cl)s1 (stereo not given),Potency,[1],inactive
same,Potency,[2],9.77 µM (active)
same,Potency,[5],inactive
NC(N)=NCCC[C@H](N)C(=O)O,"activity change, negative = inhibition",[1],24.2% [at 10.5 µM]
same,"activity change, negative = inhibition",[2],10.6% [at 10.5 µM]
same,"activity change, negative = inhibition",[3],1.33% [at 10.5 µM]
same,"activity change, negative = inhibition",[5],0.752% [at 10.5 µM]
OC[C@H]1O[C@@H](OCCc2ccc(O)cc2)[C@H](O)[C@@H](O)[C@@H]1O,Potency,[1],inactive
same,Potency,[2],inactive
same,Potency,[3],inactive
same,Potency,[5],inactive
CC1=CC=C(C(C)C)CC1,Potency,[1],35.6 µM (active)
same,Potency,[2],63.3 µM (active)
same,Potency,[3],31.7 µM (active)
same,Potency,[5],39.9 µM (active)
NC(=O)C(c1ccccc1)(c1ccccc1)[C@@H]1CCN(CCc2ccc3c(c2)CCO3)C1,Potency,[1],inactive
same,Potency,[2],inactive
same,Potency,[3],inactive
same,Potency,[5],inactive
CC1=CC[C@H](C(C)C)C=C1,Potency,[1],39.9 µM (active)
same,Potency,[2],39.9 µM (active)
same,Potency,[4],inactive
same,Potency,[5],28.3 µM (active)
CN(C)c1ccc(/C=C/c2ccc([N+](=O)[O-])cc2)cc1,"activity change, negative = inhibition",[1],15.9% [at 10.5 µM]
same,"activity change, negative = inhibition",[2],-1.18% [at 10.5 µM]
same,"activity change, negative = inhibition",[4],3.51% [at 6.97 µM]
same,"activity change, negative = inhibition",[5],3.87% [at 10.5 µM]
CCN(CC)c1ccc2c(-c3ccccc3C(=O)O)c3ccc(=[N+](CC)CC)cc-3oc2c1,Potency,[1],71 µM (active)
same,Potency,[2],28.3 µM (active)
same,Potency,[3],35.6 µM (active)
same,Potency,[5],12.6 µM (active)
CC(C)(CO)[N+](=O)[O-],Potency,[1],inactive
same,Potency,[2],inactive
same,Potency,[3],inactive
same,Potency,[5],inactive
COc1cc2nc(N3CCN(C(=O)C4COc5ccccc5O4)CC3)nc(N)c2cc1OC (stereo not given),Potency,[1],inactive
same,Potency,[3],inactive
O=C(O)CC(=O)C(=O)O,Potency,[1],56.6 µM (active)
same,Potency,[2],inactive
same,Potency,[4],inactive
same,Potency,[5],inactive
